Measurements taken from PubChem BioAssay (Tox21).
The source made the active and inactive calls. The call rests on the fitted dose curve.

Each compound was assayed against Gonadotropin-releasing hormone receptor (Homo sapiens) (UniProt P30968) (assay: Human gonadotropin-releasing hormone receptor (GnRHR) small molecule agonists, calcium flux assay in GnRHR-HEK293 cells (AID 1920063; further: nearly all actives have a fitted effect of over 35% in size)). Conditions: calcium flux fluorescence, agonist mode; series mostly up to 57.6 µM; activity change: at the top concentration.
Source text: National Center for Advancing Translational Sciences [NCATS]
Division of Preclinical Innovation [DPI]
U.S. Environmental Protection Agency [EPA]
National Institutes of Environmental Health Sciences [NIEHS]
National Toxicology Program [NTP]
U.S. Food and Drug Administration [FDA]
Gonadotropin-releasing hormone receptor (GnRHR) is a G-protein-coupled receptor (GPCR) and acts (through phospholipase C) to increase intracellular inositol trisphosphate and then release intracellular calcium stores. Cell-based GnRHR-Hek293 calcium influx assay is using HEK293 cells that have been genetically engineered to express the human GnRHR, which activity can be measured by calcium signaling. A compound/drug can activate (agonist) GnRHR that can be monitored by levels of intracellular calcium.
GnRHR-HEK293 cells developed by Codex Corp contain human GnRHR reporter gene, which was stably integrated into HEK 293 cells. The compound activation can be detected by fluorescence intensity via calcium flux assay. This cell line has been used to screen the Tox21 10K compound library to identify GnRHR agonists.
GnRHR-Hek293 cells were dispensed at 1500cells/4uL/well in 1536-well black wall/clear bottom plates using a multidrop dispenser. After the assay plates were incubated at a 37 C/5% CO2 incubator for 18 hours, 4 uL of Calcium Dye Solution was added to each well. The plates were incubated at 37 C for 1 hour. For agonist mode, 23 nL of compounds dissolved in DMSO, positive controls or DMSO only was transferred to the assay plate by a pin tool station. The fluorescence intensity in the plates was measured using FDSS 7000EX kinetic plate reader with a filter set of Ex/Em=480/540 for 3 min at 1 sec intervals. Each test compound was measured at 15 concentrations and in triplicates.
On the % scale 0 is the no-effect control and ±100 the full control effect; potency means the concentration at half of the fitted maximal effect.

Gonadotropin-releasing hormone receptor (Homo sapiens), sequence (P30968 whole entry, looked up): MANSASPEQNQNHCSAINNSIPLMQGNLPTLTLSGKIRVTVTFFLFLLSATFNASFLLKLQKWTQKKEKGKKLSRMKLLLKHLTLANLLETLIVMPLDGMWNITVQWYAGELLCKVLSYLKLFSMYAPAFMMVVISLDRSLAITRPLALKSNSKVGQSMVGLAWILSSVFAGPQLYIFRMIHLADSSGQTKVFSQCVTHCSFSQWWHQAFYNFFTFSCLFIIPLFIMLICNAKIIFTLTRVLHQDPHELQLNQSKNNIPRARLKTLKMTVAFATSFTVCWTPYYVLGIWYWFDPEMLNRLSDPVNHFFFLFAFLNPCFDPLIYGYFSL

| SMILES | activity change | Potency |
| --- | --- | --- |
| CC#C[C@]1(O)CC[C@H]2[C@@H]3C[C@H](C)C4=CC(=O)CC[C@]4(C)[C@H]3CC[C@@]21C | 0.892% [at 26.4 µM, hits give high values] (inactive) |  |
| CCC(Cl)CCl (stereo not given) | 2.12% (inactive) |  |
| CN=CNc1ccc(C)cc1C | -0.1% (inactive) |  |
| CCC(=O)C(CCN(C)C)(c1ccccc1)c1ccccc1 | -0.129% [at 26.4 µM, hits give high values] (inactive) |  |
| CC(C)[N+](=O)[O-] | -0.794% (inactive) |  |
| CCC[CH2][Sn]([CH2]CCC)([CH2]CCC)[O]C(=O)c1ccccc1 |  | 4.9 µM (active) |
| CCCSC(=O)N(CCC)CCC | -1.16% (inactive) |  |
| NC(=O)CS(=O)C(c1ccccc1)c1ccccc1 (stereo not given) | -0.427% [at 26.4 µM, hits give high values] (inactive) |  |
| OC(c1ccc(Cl)cc1)(c1ccc(Cl)cc1)c1cccnc1 | 0.315% (inactive) |  |
| CC(=O)[O][Sn]([c]1ccccc1)([c]1ccccc1)[c]1ccccc1 |  | 17.4 µM (active) |
| COc1c2c(cc3c1OCO3)CCN(C)C2 | 1.39% [at 26.4 µM, hits give high values] (inactive) |  |
| Nc1cc2c3c(c1)C(c1ccccc1)=N[C@@H](NC(=O)c1cccnc1)C(=O)N3CC2 | -0.489% (inactive) |  |
| C=CC(=C)C | 0.783% (inactive) |  |
| C=CC(=O)[O][Sn]([CH2]CCC)([CH2]CCC)[CH2]CCC |  | 5.49 µM (active) |
| Cc1cc(C(C)(C)c2cc(C)c(O)c(C)c2)cc(C)c1O |  | 33.5 µM (active) |
| CCOC(=O)C(Cl)C(C)=O (stereo not given) | 1.68% (inactive) |  |
| SCc1ccccc1 | 2.16% (inactive) |  |
| CCCCCCCc1ccc(O)cc1 | 15.5% (inactive) |  |
| Nc1nc(N)nc(N)n1 | 1.74% (inactive) |  |
| CCCCOC(C)=O | 3.66% (inactive) |  |

| SMILES | activity change | Potency |
| --- | --- | --- |
| CN/C(=N\[N+](=O)[O-])NCc1cnc(Cl)s1 | -0.0373% (inactive) |  |
| Nc1ccc(N=Nc2ccccc2)cc1 | 7.09% (inactive) |  |
| CCOC(=O)CCl | 5.17% (inactive) |  |
| CC(C)(C#N)C(C)(C)C#N | -0.583% (inactive) |  |
| O=C(O)c1c(Cl)ccc2cc(Cl)cnc12 | -0.3% (inactive) |  |
| Nc1c(Cl)c(F)nc(OCC(=O)O)c1Cl | -0.634% (inactive) |  |
| ClCBr | -1.54% (inactive) |  |
| O=NN1CCNCC1 | -0.474% (inactive) |  |
| CN1CCN(C(=O)O[C@H]2c3nccnc3C(=O)N2c2ccc(Cl)cn2)CC1 | -1.21% [at 26.4 µM, hits give high values] (inactive) |  |
| c1csc(-c2ccc(-c3cccs3)s2)c1 | -0.885% (inactive) |  |
| CS/C(C)=N/OC(=O)N(C)SN(C)C(=O)O/N=C(\C)SC | 3.62% (inactive) |  |
| CCNC(=O)NC(=O)/C(C#N)=N/OC | -1.01% (inactive) |  |
| COc1cc(OC)nc(NC(=O)NS(=O)(=O)c2ncccc2OCC(F)(F)F)n1 | -0.0425% (inactive) |  |
| COP(=O)(OC)O/C(=C\Cl)c1cc(Cl)c(Cl)cc1Cl | 4.04% (inactive) |  |
| CC(C)Br | -1.38% (inactive) |  |
| CCOP(=S)(OCC)OC(Cl)C(Cl)(Cl)Cl (stereo not given) | -0.184% (inactive) |  |
| CCS(=O)(=O)c1cccnc1S(=O)(=O)NC(=O)Nc1nc(OC)cc(OC)n1 | -0.139% (inactive) |  |
| c1ccc(OCC2CO2)cc1 (stereo not given) | -1.61% (inactive) |  |
| COc1cc(CC#N)cc(OC)c1OC | -0.906% [at 26.4 µM, hits give high values] (inactive) |  |
| Cc1ccn2nc(S(=O)(=O)Nc3c(F)cccc3F)nc2n1 | -1% (inactive) |  |
